In PubChem BioAssay AID2108 (National Center for Advancing Translational Sciences (NCATS), 2009):
Results filed as inconclusive are left out. Calls of active or inactive are those of the source. Calls come from the whole dose curve; as a rule, active = well fitted curve in the direction sought with a large enough effect; inconclusive = small, poorly fitted or top-dose-only effect, or effect the other way, or another doubt; inactive = no such curve, though single readings can be large or run the other way.

Each compound was assayed against Alpha-galactosidase A (Homo sapiens) (UniProt P06280) (assay: Confirmation of Inhibitors of Human alpha-Galactosidase Using Spleen Homogenate). Conditions: alpha-galactosidase enzyme activity; series mostly up to 56.2 µM.
Chain of Alpha-galactosidase A (Homo sapiens) (P06280 32-429 limits assumed): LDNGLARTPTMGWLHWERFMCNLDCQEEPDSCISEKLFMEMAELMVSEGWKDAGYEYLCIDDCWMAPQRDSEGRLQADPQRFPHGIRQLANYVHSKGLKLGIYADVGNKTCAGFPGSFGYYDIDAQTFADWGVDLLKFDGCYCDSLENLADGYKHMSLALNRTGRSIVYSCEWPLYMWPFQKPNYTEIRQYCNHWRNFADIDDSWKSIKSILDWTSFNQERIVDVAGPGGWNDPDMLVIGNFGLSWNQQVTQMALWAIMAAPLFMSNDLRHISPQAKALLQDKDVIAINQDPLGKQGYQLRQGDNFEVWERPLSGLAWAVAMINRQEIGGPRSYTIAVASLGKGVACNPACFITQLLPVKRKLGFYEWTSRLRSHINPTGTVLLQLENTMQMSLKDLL
In short: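 AC50 values come from Hill-equation fits of normalised 4-methylumbelliferone fluorescence (365/440 nm, read after NaOH/glycine stop). Enzyme source: spleen homogenate; substrate 1 mM final; pH 5.0 citrate buffer; 40 min at 37C; compound titration 0.5 nM–58 uM.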

Row | SMILES | outcome
1 | COc1ccc(/C=C/c2nnc(NC(=O)CSc3ccc(Cl)cc3)s2)cc1 | inactive
2 | CN(C)C=Nc1nc2ccccc2nc1N1CCCC1 | inactive
3 | COc1ccc(/C=C/c2nnc(NC(C)=O)s2)cc1 | inactive
4 | O=S(=O)(c1ccccc1Cl)N1CCOCC1 | inactive
5 | Cc1ccc(S(=O)(=O)N2CCN(C(=O)C3COc4ccccc4O3)CC2)cc1C (centres undefined) | inactive
6 | COc1ccc(Cc2nnc(NC(=O)CSc3ccc(Cl)cc3)s2)cc1 | inactive
7 | O=C(c1ccccc1)N1CCN(C(=O)c2ccccc2)CC1 | inactive
8 | COc1cc(C2C(C(=O)c3ccco3)=C(O)C(=O)N2CC2CCCO2)ccc1O (centres undefined) | inactive
9 | CCOc1c(Br)cc(CNc2ccc(N3CCN(C(C)=O)CC3)cc2)cc1OC | inactive
10 | c1ccc(-n2c(-c3cccs3)nc3nc4ccccc4nc32)cc1 | inactive
11 | Nc1c(NCCN2CCOCC2)c2ccccc2oc1=O | inactive
12 | C=CCSc1nc(-c2ccc3c(c2)OCO3)cc(C(F)(F)F)c1C#N | inactive
13 | CCN(CC)c1ccc(-c2nc3cnccn3c2NC2CCCC2)cc1 | inactive
14 | C=CCn1c2ccccc2c2nnc(SCC(=O)NC(C(=O)OC)C(C)C)nc21 (centres undefined) | inactive
15 | COc1ccc(-c2cc(=O)c(C(=O)c3ccc(C)cc3)n[nH]2)cc1 | inactive
16 | CC(N=C(NC#N)Nc1ccncc1)C(C)(C)C (centres undefined) | inactive
17 | CCNc1sc(C(=O)c2cccs2)c(N)c1-c1nc2ccccc2s1 | inactive
18 | Cc1cccc2cc3c(NC(=O)c4ccccn4)nn(C)c3nc12 | inactive
19 | O=C(O)c1cc(NCc2ccc3c(c2)OCO3)ccc1N1CCOCC1 | inactive
